# Bioassay records (PubChem BioAssay)
# hgDAF-12 ag – hgDAF-12 agonism, primary luciferase screen; HEK293 GAL4-hgDAF12 UAS-luciferase reporter, agonist luminescence; normalized to butyrate control; activation, % at 6.8 µM; 370,000 compounds, 1.8% hits;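 active = activation above a cutoff set at the mean of all screened compounds plus 3 SD, cut at about 10% in these data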;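 note: 0% = DMSO wells and 100% = sodium butyrate wells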
# DAX1 inh-1 – DAX1 (NR0B1) inhibition, primary screen. AID 652010. 370,000 compounds, 1.1% hits. HEK293T StAR-luciferase reporter, SF-1/DAX-1 repression relief. inhibition, % at 6.8 µM;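 active = inhibition above the mean over all tested compounds plus 3 SD, cut at about 3.6% in these data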;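 note: 0% = DAX-1 cells with DMSO and 100% = cells lacking DAX-1 with DMSO; higher inhibition means more luminescence from relief of DAX-1 repression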
# ssDAF-12 act – S. stercoralis DAF-12 activation, primary screen; HEK293 ssDAF-12/GRIP1 lit1-tk-luc reporter, luminescence; % of 3 µM dafachronic acid response; activation, % at 6.8 µM; 370,000 compounds, 1% hits;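 active = activation above the mean over all tested compounds plus 3 SD, cut at about 0.9% in these data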;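 note: 0% = DMSO-only wells and 100% = 3 µM delta7-dafachronic acid wells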
# DAX1 inh-2 – NR0B1 (DAX1) inhibition; P51843; HEK293 Gal4-DAX1 luciferase reporter, luminescence; inhibition, % at 6.75 µM; 340,000 compounds, 0.99% hits;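 active = inhibition above the mean over all tested compounds plus 3 SD, cut at about 4.2% in these data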;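 note: 0% = DAX1-transfected cells with DMSO and 100% = empty-vector control cells with DMSO; inhibition shows as a rise in luminescence from relieved DAX1 repression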
# Target sequence (P51843 207-470 limits assumed): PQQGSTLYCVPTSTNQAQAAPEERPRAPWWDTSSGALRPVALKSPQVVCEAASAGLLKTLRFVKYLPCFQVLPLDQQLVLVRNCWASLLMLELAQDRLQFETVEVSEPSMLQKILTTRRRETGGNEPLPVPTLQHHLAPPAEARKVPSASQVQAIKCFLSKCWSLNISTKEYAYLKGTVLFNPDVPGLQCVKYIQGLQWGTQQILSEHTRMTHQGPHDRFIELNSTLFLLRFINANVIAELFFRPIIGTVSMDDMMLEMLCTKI
# hcDAF-12 act – activates DAF-12 receptor from parasite H. contortus. 370,000 compounds, 1.4% hits. activation, % at 6.8 µM. HEK293 hcDAF-12 lit1-tk-luc reporter, luminescence; 0% DMSO, 100% Δ7-dafachronic acid;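 active = activation above the mean of all tested compounds plus 3 SD, cut at about 5.5% in these data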;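 note: 100% = response to 3 µM Δ7-dafachronic acid high control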
# An asterisk follows results filed as active; . = not tested or not shown. Most compounds without a hit are left out; they make up all but 4.1% or so of the library.
SMILES,hgDAF-12 ag,DAX1 inh-1,ssDAF-12 act,DAX1 inh-2,hcDAF-12 act
CC(=Nc1cccc(O)c1)c1sc2ccccc2c1O,8,2,1.5*,3,3
CCCCN1C(=O)C(O)=C(C(C)=O)C1c1ccccc1[N+](=O)[O-] (stereo not drawn),1,0,0.9*,-1,5
Nc1nc(-c2ccccc2)c(N=Nc2ccccc2Cl)s1,5,-1,-1,-1,5.8*
Nc1ccc2nc(SCc3ccccc3F)sc2c1,8,0,1.0*,3,5
Cc1ccc2oc(C(=O)N(C)Cc3ccc(C)o3)c(C)c2c1,2,0,-1,0,-3
O=C(COC(=O)c1cccs1)Nc1cccc(S(=O)(=O)N2CCCCC2)c1,1,0,-1,0,0
COc1ccccc1C1CC(=O)Oc2cc(O)ccc21 (stereo not drawn),1,4.0*,-2,0,-1
Cc1ccc2nc(NC(=O)c3ccc(N4C(=O)CCC4=O)cc3)sc2c1,5,1,0,1,5.9*
CCN(C(=O)COC(=O)Cc1c[nH]c2ccccc12)C1CCS(=O)(=O)C1 (stereo not drawn),2,0,1.2*,0,6.1*
CCOc1ccc(NC(=O)C2CC(=O)N(CCc3ccc(OC)c(OC)c3)C2)cc1OCC (stereo not drawn),-2,-1,-1,1,-2
CCCc1cc(=O)[nH]c(SCC(=O)Nc2cccc(S(=O)(=O)N3CCCCC3)c2)n1,3,-1,0,0,0
CCOC(=O)CNC(=O)CSc1nnc(NC(=O)c2ccc(C)cc2)s1,13*,2,0,-1,6.4*
CC(C)[C@@H]1NC(=O)[C@H]2C[C@@]3(C)c4ccccc4N[C@H]3N2C1=O,-1,-1,1,.,2
COC(=O)C1(Cc2ccc(O)cc2)OC(=O)C(O)=C1c1ccc(O)cc1 (stereo not drawn),0,1,-1,7.4*,0
COC(=O)C1=C(C)N(Cc2ccccc2C(F)(F)F)C(=NCc2ccccc2C(F)(F)F)NC1c1cccc(F)c1 (stereo not drawn),2,0,-1,.,0
COc1ccccc1C(=O)NC(C)C(c1cccs1)N1CCOCC1 (stereo not drawn),3,0,1.7*,1,2
O=C(NCC1CCCCC1)c1cccc([N+](=O)[O-])c1,3,0,-1,2,0
O=C1CCc2cccc(O)c2N1,0,-1,-1,4.9*,0
COC(=O)[C@]12C[C@H](CC(=O)N3CCSCC3)C(=O)N(CCc3ccc(OC)c(OC)c3)C1=C[C@H](COCc1ccccc1)O[C@@H]2C,-2,-2,-1,.,-2
Cn1c(CSCc2ccccc2)nnc1SCC(=O)Nc1nccs1,-3,-1,-1,-1,-1
O=C(NCC1CCCCC1)c1ccc([N+](=O)[O-])cc1,3,0,-1,10*,0
Cc1ccccc1N1C(=O)C2C3C=CC(CC3)C2C1=O (stereo not drawn),-1,0,-1,-1,0
C/C(=N\NS(=O)(=O)c1ccc([N+](=O)[O-])cc1)c1ccc(NC(=O)c2ccco2)cc1,12*,4.3*,-1,2,0
COc1cc(-c2cnc3c(NC=O)cc(-c4ccccc4)cn23)cc(OC)c1OC,-3,4.2*,-2,.,-3
CCOC(=O)C1=CCN(S(=O)(=O)c2ccc(Br)cc2)C1c1cccc(C)c1 (stereo not drawn),6,0,-2,.,-2
SMILES,hgDAF-12 ag,DAX1 inh-1,ssDAF-12 act,DAX1 inh-2,hcDAF-12 act
COc1ccc(Nc2oc(-c3ccc(Cl)cc3)nc2C#N)cc1,11*,0,0,1,3
CC(=O)Nc1c(O)nc(SCC(=O)Nc2cccc(C)c2)[nH]c1=O,0,0,-1,1,0
CCOc1ccc(NC(=O)CN(C)C(=O)CCNC(=O)c2ccco2)cc1OCC,3,1,0,0,0
Cc1ccsc1/C=N/NC(=O)C1CC(=O)N(c2ccccc2)C1 (stereo not drawn),5,0,-2,0,-3
CCOC(=O)CSc1nc(C)c(C(C)=O)cc1C(N)=O,-1,0,-2,-1,-1
c1ccc2[nH]c(-c3cscn3)nc2c1,12*,2,0,-1,1
CC(C)C[C@H]1CN([C@@H](Cc2ccccc2)CN2CCC[C@@H]2CN2C(=O)C(=O)NC[C@@H]2Cc2ccccc2)C(=O)C(=O)N1CCc1ccccc1,1,0,-1,.,1
c1ccc(Cn2cnc3ccccc32)cc1,13*,2,-1,2,3
O=C(N/N=C/C(Br)=C\c1ccccc1)c1cccs1,9,2,0,.,4
COc1cccc(OCc2cc(C(=O)N(C)C3CCOCC3)no2)c1,1,0,-1,0,4
C=CCNc1nc2cc(-c3ccccc3OC)sc2c(=O)n1C,11*,0,0,.,2
CC(=O)Nc1nc2ncccn2c1-c1ccccc1,-1,0,-1,.,-2
COc1cc(/C=C/C(=O)OCC(=O)NC(=O)NC23CC4CC(CC(C4)C2)C3)ccc1OCC#N,0,0,-1,0,-2
c1ccc(-c2ncc(-c3ccn[nH]3)s2)cc1,22*,5.4*,2.0*,0,5
N#CCCn1nnc2ccccc21,2,0,-1,0,-1
Cc1occc1C(=O)NNC(=S)Nc1ccccc1,12*,2,0,2,1
CC1=CC2(C)C(C3C(C)=CC2(C)C(=O)C3(C)O)C(C)(O)C1=O (stereo not drawn),0,1,-1,-1,-1
O=C(Nc1nc2ccc(F)cc2s1)c1ccc(N2CCCC2=O)cc1,4,4.2*,-1,1,0
Cc1ccc(NCc2ccccc2F)cc1,4,0,0,0,6.2*
COc1ccc2[nH]c(=O)c(CNc3ccccc3)cc2c1,10,2,0,4.5*,4
O=C(Nc1ccc(Cl)cn1)c1ccc(Oc2ccccc2)cc1,13*,2,0,1,4
Cc1cc(SCC(=O)NCCC2=CCCCC2)nc2ccccc12,0,0,-1,-1,1
Cc1ccc(-c2nc(-c3ccccn3)sc2CC(=O)O)cc1,6,0,-1,0,-1
CSCCn1c(C(C)(C)C)cc(C(=O)O)c1C,-1,0,-1,1,0
c1ccc(C(Nc2cccnc2)c2ccccc2)cc1,1,-1,-1,1,-1
